Compound activity deposited in PubChem BioAssay by National Center for Advancing Translational Sciences (NCATS).
The list is not random: actives were taken first. Their share in the collection is about 5.1%.
Tau ThT inhib – qHTS for Inhibitors of Tau Fibril Formation, Thioflavin T Binding; Microtubule-associated protein tau (Homo sapiens), P10636; recombinant tau K18 P301L, heparin-induced fibrillization, ThT fluorescence; Potency, µM (titrated, usually from 57.4 µM), hits mostly inhibitors; 2.1% of 270,000 active; also: nearly all actives have a fitted effect of over 55% in size
Target sequence (P10636 561-689 P618L limits assumed): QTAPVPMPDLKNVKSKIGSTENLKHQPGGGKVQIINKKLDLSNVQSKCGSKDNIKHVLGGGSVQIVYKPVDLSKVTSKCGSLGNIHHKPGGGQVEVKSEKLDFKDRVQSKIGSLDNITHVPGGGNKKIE
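Tau K18 P301L fragment (15 uM unlabeled plus 0.24 uM Alexa 594-labeled) in 100 mM sodium acetate pH 7 with compound, fibrillization induced by 20 uM heparin for 6 hr at 37 C. Thioflavin T (30 uM) added, fluorescence read after 1 hr (ex 450, em 510 nm).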
PNC inhibitor – High Content Assay for Compounds that inhibit the Assembly of the Perinucleolar Compartment; 3.1% of 140,000 active; AID 2417, 2010; PC3M PTB-GFP, PNC prevalence imaging, 16 h; stronger effect = lower value; activity change (PNC), negative = inhibition, % at 10 µM;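 active = readout at or below -70, meaning at least 70% loss of cells showing the perinucleolar compartment, a nuclear body marking cancer cells; inconclusive = readout between -30 and a set limit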
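Read-out is percentage of cells bearing a perinucleolar compartment, from automated 20x imaging of fixed, Hoechst-stained PC3M PTB-GFP cells. Cells were seeded 4 h, then exposed 16 h to compound (23 nl of library stock) in duplicate plates.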
NPSR antagonist – qHTS Assay for Antagonists of the Neuropeptide S Receptor: cAMP Signal Transduction; Potency, µM (titrated, usually from 38.3 µM), most hits filed as inhibitors; 1% of 220,000 active; AID 1461, 2008; Q6W5P4; CHO-NPSR cells, cAMP TR-FRET, antagonist mode; also: nearly all actives have a fitted effect of over 50% in size
Tau fibril FP – qHTS for Inhibitors of Tau Fibril Formation, Fluorescence Polarization | Potency, µM (highest dose often 57.7 µM), hits mostly inhibitors | K18 P301L tau heparin fibrillization, Alexa594 FP, 6 h | 0.39% of 280,000 active | AID 1468, 2008 | Microtubule-associated protein tau (Homo sapiens), P10636; also: nearly all actives have a fitted effect of over 55% in size
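Human tau K18 […] P301L fragment, 15 uM unlabeled plus 0.24 uM Alexa 594-labeled tau (final), with compound and 20 uM heparin in 100 mM sodium acetate pH 7; 6 hr at 37 C, then Alexa 594 FP read.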
KDM4E inh – qHTS Assay for Inhibitors of Human Jumonji Domain Containing 2E (JMJD2E); Lysine-specific demethylase 4E (Homo sapiens), B2RXH2; JMJD2E catalytic domain, FDH-coupled NADH fluorescence (FDH is formaldehyde dehydrogenase); Potency, µM (highest dose often 57.1 µM), usual class: inhibitors; 1.6% of 230,000 active; AID 2147, 2009; active = well fitted inhibition curve with a large enough effect, not every such curve was filed as active; inconclusive = small, poorly fitted or top-dose-only effect, or another doubt; inactive = no such curve, though single readings can be large or run the other way; also: nearly all actives have a fitted effect of over 50% in size
Target sequence (B2RXH2 1-337 limits assumed): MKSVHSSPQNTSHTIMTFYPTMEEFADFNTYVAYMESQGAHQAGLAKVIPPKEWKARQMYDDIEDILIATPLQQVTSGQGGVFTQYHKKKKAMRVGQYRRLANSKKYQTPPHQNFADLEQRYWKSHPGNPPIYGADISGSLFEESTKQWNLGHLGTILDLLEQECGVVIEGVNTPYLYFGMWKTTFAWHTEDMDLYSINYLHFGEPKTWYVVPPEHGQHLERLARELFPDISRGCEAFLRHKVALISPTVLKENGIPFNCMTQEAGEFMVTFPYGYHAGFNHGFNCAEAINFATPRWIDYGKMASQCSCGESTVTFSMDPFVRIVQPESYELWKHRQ
Tau fluor cs – Counterscreen qHTS for Inhibitors of Tau Fibril Formation, Fluorescence Polarization; tau K18 P301L Alexa594 fluorescence, heparin fibrillization; Potency, µM (doses to about 57.7 µM); 0.93% of 280,000 active; also: nearly all actives have a fitted effect of over 55% in size
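Human tau K18 P301L (15 uM unlabeled, 0.24 uM Alexa 594-labeled) in 100 mM sodium acetate pH 7 with 20 uM heparin, 6 hr at 37 C. ThT 30 uM added, 1 hr ambient; Alexa 594 FP and total fluorescence read at 555/632 nm.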
Each line names hits and unclear results; the compound was inactive in the other large screens; [ ] = another dose, or the depositor's remark. Unless noted, calls follow the shape of the dose curve; as a rule, active = well fitted curve in the direction sought with a large enough effect; inconclusive = small, poorly fitted or top-dose-only effect, or another doubt; inactive = no such curve, though single readings can be large; an effect the other way counts as inactive or inconclusive.

Oc1c(C(c2ccccc2)N2CCC3(CC2)OCCO3)sc2nc(-c3ccco3)nn12 (stereo unspecified)	none (no result: PNC inhibitor, NPSR antagonist, KDM4E inh)
CCN(CC)S(=O)(=O)c1ccc(C)c(NC(=O)CN(C)C)c1	PNC inhibitor -84
N#CC12C(N)=NC3(OCCO3)C1(C#N)C1=C(CCC1)NC2c1ccccc1 (stereo unspecified)	Tau ThT inhib inconclusive, KDM4E inh inconclusive
CC(C)Sc1nnc(Cn2c(=O)sc3ccccc32)n1-c1ccccc1	none
O=C(/C=C/c1cccc([N+](=O)[O-])c1)NC(=S)Nc1ccccc1C(=O)O	Tau ThT inhib 18µM, Tau fibril FP inconclusive (no result: PNC inhibitor)
CCN(CC)S(=O)(=O)c1ccc(C)c(NC(=S)NC2CCCCC2)c1	none (no result: PNC inhibitor)
CCc1cccc(CC)c1NC(=O)CCS(=O)(=O)c1ccc(Br)s1	none (no result: PNC inhibitor, NPSR antagonist, KDM4E inh)
COc1ccc(OC)c(Nc2nc(-c3cccs3)cs2)c1	Tau ThT inhib inconclusive, Tau fluor cs 16µM[quencher]
COc1cc(/C=N/Nc2ccc([N+](=O)[O-])cc2S(=O)(=O)N2CCOCC2)cc(OC)c1OC	Tau ThT inhib inconclusive, Tau fluor cs inconclusive
C/C(=N\Nc1cccc([N+](=O)[O-])c1)c1ccccc1O	Tau ThT inhib inconclusive, Tau fibril FP inconclusive, Tau fluor cs 5µM[quencher] (no result: PNC inhibitor)
Cn1cc(/C=C2/SC(=O)N(c3ccccc3)C2=O)c2ccccc21	none
CCc1ccccc1NC(=O)CSC1=Nc2ccccc2C2=NC(Cc3ccccc3)C(=O)N12 (stereo unspecified)	none (no result: PNC inhibitor, NPSR antagonist, KDM4E inh)
O=C(Nc1cccc(C(F)(F)F)c1)c1cccnc1NCCc1ccccc1	NPSR antagonist inconclusive, Tau fibril FP 14.1µM, Tau fluor cs inconclusive
Cc1ccc(-c2nc(NC(=O)CSc3ncnc4sc5c(c34)CCC(C)C5)ns2)cc1 (stereo unspecified)	none (no result: PNC inhibitor, NPSR antagonist, KDM4E inh)
C=CCn1c(COc2ccccc2)nnc1SCC(=O)N/N=C/c1cc(Cl)ccc1O	KDM4E inh 28µM
CCC(=O)NCCn1c(C)cc2ccccc21	none
COc1ccccc1NC(=O)CN1C(=O)C(C)SC(C)C1=O (stereo unspecified)	PNC inhibitor -99
CCOc1ccc(CN(CCc2ccc3c(c2)OCO3)Cc2cc(OC)cc(OC)c2)cc1	none (no result: PNC inhibitor, NPSR antagonist, KDM4E inh)
CCC/C(O)=C1\C(=O)CC(C)(C)CC1=Nc1ccc(OC)cc1OC	PNC inhibitor -139
CCC(=Nc1ccccc1O)C1=C(O)CC(c2ccccc2)CC1=O (stereo unspecified)	Tau ThT inhib inconclusive, KDM4E inh 25µM, Tau fluor cs inconclusive (no result: PNC inhibitor)
CCC(C)Oc1cccc(OCCCCN2C(=O)NC(C)(C)C2=O)c1 (stereo unspecified)	PNC inhibitor -96
COc1ccc(-c2cn3cc([N+](=O)[O-])ccc3n2)cc1OC	Tau ThT inhib 4.5µM (no result: PNC inhibitor)
Cc1cccc(N2CCN(C(=O)C3CCN(c4nnc(-n5cccc5)s4)CC3)CC2C)c1 (stereo unspecified)	Tau ThT inhib inconclusive, PNC inhibitor -112
CC(=O)c1noc(C)c1C(=O)Nc1nccs1	PNC inhibitor -93
N#Cc1c(N)oc(-c2ccco2)c1-c1ccco1	Tau ThT inhib 14.1µM, KDM4E inh 1.58µM, Tau fluor cs inconclusive
Clc1cccc(NCc2nnc(SCc3ccc(Cl)cc3Cl)o2)c1	Tau ThT inhib inconclusive, PNC inhibitor -119, Tau fluor cs inconclusive
O=C(CSc1nc2nccnc2c(=O)n1CCc1c[nH]c2ccccc12)Nc1ccc(F)cc1	Tau ThT inhib inconclusive (no result: PNC inhibitor, NPSR antagonist, KDM4E inh)
